# Assay results taken from PMC12350791.
# Molecular target: ACTR2 (UniProt P61160)
# Experiment: cross-linking mass spectrometry
# Conditions: DSBSO, in cells or nuclear extract, not told apart
# DDX39B, Q13838, sequence (Q13838 whole entry): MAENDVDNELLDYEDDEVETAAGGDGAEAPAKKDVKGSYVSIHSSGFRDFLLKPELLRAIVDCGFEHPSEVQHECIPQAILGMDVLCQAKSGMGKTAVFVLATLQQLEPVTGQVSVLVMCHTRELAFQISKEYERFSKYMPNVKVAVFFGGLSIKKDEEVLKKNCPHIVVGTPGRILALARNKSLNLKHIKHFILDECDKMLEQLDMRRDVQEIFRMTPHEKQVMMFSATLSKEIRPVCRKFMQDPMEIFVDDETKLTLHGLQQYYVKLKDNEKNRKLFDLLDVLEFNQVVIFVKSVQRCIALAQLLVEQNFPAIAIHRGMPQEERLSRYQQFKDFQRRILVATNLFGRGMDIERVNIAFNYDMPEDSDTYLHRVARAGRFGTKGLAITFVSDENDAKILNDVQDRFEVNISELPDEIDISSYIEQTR
# ERH, P84090, sequence (P84090 whole entry): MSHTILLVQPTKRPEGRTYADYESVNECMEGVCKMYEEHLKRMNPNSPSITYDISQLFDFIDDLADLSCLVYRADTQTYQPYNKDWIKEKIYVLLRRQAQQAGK
# DDX39A, O00148, sequence (O00148 whole entry): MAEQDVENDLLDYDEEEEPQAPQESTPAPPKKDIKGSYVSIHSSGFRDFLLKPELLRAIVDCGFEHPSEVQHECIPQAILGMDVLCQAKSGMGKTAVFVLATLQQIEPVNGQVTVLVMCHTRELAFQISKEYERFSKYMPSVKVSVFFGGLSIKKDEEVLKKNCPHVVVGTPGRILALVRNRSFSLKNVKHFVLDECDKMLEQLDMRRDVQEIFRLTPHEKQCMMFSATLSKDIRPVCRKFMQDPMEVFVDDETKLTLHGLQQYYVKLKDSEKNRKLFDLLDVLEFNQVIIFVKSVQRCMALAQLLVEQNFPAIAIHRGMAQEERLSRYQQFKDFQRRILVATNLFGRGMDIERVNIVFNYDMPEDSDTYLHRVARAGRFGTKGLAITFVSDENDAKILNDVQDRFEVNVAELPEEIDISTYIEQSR
row,Substance,cross-linked residues
1,"ARPC4, P59998",K44 - K322
2,"ARPC3, O15145",K61 - K46
3,"ACTR3, P61158",K348 - K46
4,"ARPC1B, O15143",K49 - K219

# Molecular target: CHTOP (UniProt Q9Y3Y2)
# Experiment: cross-linking mass spectrometry
# Conditions: DSBSO, in cells or nuclear extract, not told apart
# CHTOP, sequence (Q9Y3Y2 whole entry): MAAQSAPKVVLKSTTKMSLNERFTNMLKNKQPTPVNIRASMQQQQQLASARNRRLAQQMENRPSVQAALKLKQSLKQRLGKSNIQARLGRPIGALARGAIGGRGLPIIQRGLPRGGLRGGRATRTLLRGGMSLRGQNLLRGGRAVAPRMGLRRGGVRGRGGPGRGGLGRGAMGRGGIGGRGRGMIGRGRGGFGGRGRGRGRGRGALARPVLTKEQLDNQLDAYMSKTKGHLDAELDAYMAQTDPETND
row,Substance,cross-linked residues
1,"DDX39A, O00148",K187 - K226
2,"DDX39B, Q13838",K188 - K226
3,"ERH, P84090",K90 - K30
